Laboratory results: PubChem BioAssay AID1159580 (chemical genetic matrix, 2015)
Out of some 5,500 compounds screened, about 2,000 (36%) were called active. Not shown: some 18% with an inconclusive outcome. Cut-off read from the data, not from the text of the source: active = normalized growth mostly below about 0.91 (no sharp cut-off); inconclusive = no clear call, values can overlap the other calls; inactive = mostly above about 0.92. This is one part of the list.

Assay: chemical genetic growth profiling, strain panel (AID 1159580);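 note: tested at 20 µM; growth read once vehicle control cultures reached saturation at 30 °C; 1 = growth at the plate median or of vehicle wells; lower values mean less growth of the strain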
Details: growth OD
[1] = S. cerevisiae deletion strains, locus YMR307W, strain GAS1, hits give low values
[2] = S. cerevisiae deletion strains, locus YPL055C, strain LGE1, hits give low values

Measured: normalized growth

COc1cc(C(=O)O)cc(OC)c1OC
inactive: S. cerevisiae deletion strains, locus YAL013W, strain DEP1, hits give low values 1.02 | S. cerevisiae deletion strains, locus YBR021W, strain FUR4, hits give low values 1.01 | S. cerevisiae deletion strains, locus YBR229C, strain ROT2, hits give low values 1.01 | S. cerevisiae deletion strains, locus YCL029C, strain bik1, hits give low values 1.04 | S. cerevisiae deletion strains, locus YDL035C, strain GPR1, hits give low values 1.04 | S. cerevisiae deletion strains, locus YDL074C, strain BRE1, hits give low values 1.05 | S. cerevisiae deletion strains, locus YDL101C, strain DUN1, hits give low values 1.02 | S. cerevisiae deletion strains, locus YDL134C, strain PPH21, hits give low values 1.01 | S. cerevisiae deletion strains, locus YDL185W, strain tfp1, hits give low values 1.03 | S. cerevisiae deletion strains, locus YDL192W, strain arf1, hits give low values 1.02 | S. cerevisiae deletion strains, locus YDR101C, strain arx1, hits give low values 1.02 | S. cerevisiae deletion strains, locus YDR162C, strain NBP2, hits give low values 1.02 | S. cerevisiae deletion strains, locus YDR318W, strain mcm21, hits give low values 1.02 | S. cerevisiae deletion strains, locus YDR388W, hits give low values 1.03 | S. cerevisiae deletion strains, locus YDR502C, strain sam2, hits give low values 1.02 | S. cerevisiae deletion strains, locus YEL061C, strain CIN8, hits give low values 1.01 | S. cerevisiae deletion strains, locus YER110C, hits give low values 1.03 | S. cerevisiae deletion strains, locus YER155C, strain BEM2, hits give low values 1.01 | S. cerevisiae deletion strains, locus YER167W, strain BCK2, hits give low values 1.03 | S. cerevisiae deletion strains, locus YGL078C, strain dbp3, hits give low values 1.03 | S. cerevisiae deletion strains, locus YGL086W, strain mad1, hits give low values 1.03 | S. cerevisiae deletion strains, locus YGL248W, strain PDE1, hits give low values 1.02 | S. cerevisiae deletion strains, locus YGR078C, strain PAC10, hits give low values 1.03 | S. cerevisiae deletion strains, locus YGR135W, strain pre9, hits give low values 1.02 | S. cerevisiae deletion strains, locus YGR252W, strain gcn5, hits give low values 1.09 | S. cerevisiae deletion strains, locus YHR030C, strain SLT2, hits give low values 1.02 | S. cerevisiae deletion strains, locus YHR079C, strain IRE1 (second series), hits give low values 1.02 | S. cerevisiae deletion strains, locus YHR094C, strain hxt1, hits give low values 1.02 | S. cerevisiae deletion strains, locus YHR129C, strain ARP1, hits give low values 1.02 | S. cerevisiae deletion strains, locus YHR200W, strain rpn10, hits give low values 1.02 | S. cerevisiae deletion strains, locus YIL066C, strain RNR3, hits give low values 1.04 | S. cerevisiae deletion strains, locus YIL073C, strain SPO22, hits give low values 1.09 | S. cerevisiae deletion strains, locus YIL125W, strain kgd1, hits give low values 1.03 | S. cerevisiae deletion strains, locus YIR030C, strain dcg1, hits give low values 1.02 | S. cerevisiae deletion strains, locus YJL095W, strain BCK1, hits give low values 1.02 | S. cerevisiae deletion strains, locus YJL134W, strain LCB3, hits give low values 1.02 | S. cerevisiae deletion strains, locus YJL168C, strain set2, hits give low values 1.03 | S. cerevisiae deletion strains, locus YJL187C, strain SWE1 (second series), hits give low values 1.03 | S. cerevisiae deletion strains, locus YJR043C, strain POL32, hits give low values 1.03 | S. cerevisiae deletion strains, locus YJR075W, strain HOC1, hits give low values 1.04 | S. cerevisiae deletion strains, locus YKL009W, strain mrt4, hits give low values 1.08 | S. cerevisiae deletion strains, locus YKL068W, hits give low values 1.04 | S. cerevisiae deletion strains, locus YKL085W, strain MDH1 (second series), hits give low values 1.07 | S. cerevisiae deletion strains, locus YKL085W, strain MDH1, hits give low values 1.07 | S. cerevisiae deletion strains, locus YKR001C, strain vps1, hits give low values 1.02 | S. cerevisiae deletion strains, locus YLR039C, strain RIC1, hits give low values 1.07 | S. cerevisiae deletion strains, locus YLR058C, strain SHM2, hits give low values 1.02 | S. cerevisiae deletion strains, locus YLR102C, strain apc9, hits give low values 1.02 | S. cerevisiae deletion strains, locus YLR262C, strain YPT6, hits give low values 1.09 | S. cerevisiae deletion strains, locus YLR268W, strain sec22, hits give low values 1.02 | S. cerevisiae deletion strains, locus YLR330W, strain CHS5, hits give low values 1.02 | S. cerevisiae deletion strains, locus YLR342W, strain FKS1 (second series), hits give low values 1.04 | S. cerevisiae deletion strains, locus YLR371W, strain rom2, hits give low values 1.04 | S. cerevisiae deletion strains, locus YLR418C, strain cdc73, hits give low values 1.04 | S. cerevisiae deletion strains, locus YML016C, strain PPZ1, hits give low values 1.02 | S. cerevisiae deletion strains, locus YML032C, strain rad52, hits give low values 1.03 | S. cerevisiae deletion strains, locus YML124C, strain tub3, hits give low values 1.02 | S. cerevisiae deletion strains, locus YMR078C, strain ctf18, hits give low values 1.06 | S. cerevisiae deletion strains, locus YMR223W, strain ubp8, hits give low values 1.02 | S. cerevisiae deletion strains, locus YMR263W, strain SAP30, hits give low values 1.02 | [1] 1.03 | S. cerevisiae deletion strains, locus YNL067W, strain RPL9B, hits give low values 1.03 | S. cerevisiae deletion strains, locus YNL128W, strain TEP1, hits give low values 1.03 | S. cerevisiae deletion strains, locus YNL153C, strain GIM3, hits give low values 1.01 | S. cerevisiae deletion strains, locus YNL233W, strain BNI4, hits give low values 1.03 | S. cerevisiae deletion strains, locus YNL250W, strain rad50, hits give low values 1.03 | S. cerevisiae deletion strains, locus YNL271C, strain bni1, hits give low values 1.02 | S. cerevisiae deletion strains, locus YNL298W, strain CLA4, hits give low values 1.01 | S. cerevisiae deletion strains, locus YNL307C, strain MCK1, hits give low values 1.05 | S. cerevisiae deletion strains, locus YNL322C, strain KRE1, hits give low values 1.02 | S. cerevisiae deletion strains, locus YNR052C, strain pop2, hits give low values 1.03 | S. cerevisiae deletion strains, locus YOL006C, strain TOP1, hits give low values 1.2 | S. cerevisiae deletion strains, locus YOL012C, strain htz1 1.18 | S. cerevisiae deletion strains, locus YOL147C, strain pex11, hits give low values 1.02 | S. cerevisiae deletion strains, locus YOR061W, strain CKA2, hits give low values 1.02 | S. cerevisiae deletion strains, locus YOR069W, strain VPS5, hits give low values 1.01 | S. cerevisiae deletion strains, locus YOR136W, strain idh2, hits give low values 1.02 | S. cerevisiae deletion strains, locus YOR144C, strain elg1, hits give low values 1 | S. cerevisiae deletion strains, locus YOR184W, strain ser1, hits give low values 1.02 | S. cerevisiae deletion strains, locus YOR316C, strain cot1, hits give low values 1.02 | [2] 1.05 | S. cerevisiae deletion strains, locus YPL241C, strain CIN2, hits give low values 1.02 | S. cerevisiae deletion strains, locus YPR119W, strain clb2, hits give low values 1.02 | S. cerevisiae deletion strains, locus YPR141C, strain kar3, hits give low values 1.02 | S. cerevisiae deletion strains, locus YPR163C, strain tif3, hits give low values 1.02 | S. cerevisiae deletion strains, locus YPR167C, strain met16, hits give low values 1.03 | S. cerevisiae deletion strains, strain wtn01, hits give low values 1.03 | S. cerevisiae strains, strain wild type, hits give low values 1.02

COc1cc(C(=O)OCCCN2CCCN(CCCOC(=O)c3cc(OC)c(OC)c(OC)c3)CC2)cc(OC)c1OC
inactive: S. cerevisiae deletion strains, locus YAL040C, strain CLN3, hits give low values 0.967 | S. cerevisiae deletion strains, locus YCL061C, strain MRC1 (second series), hits give low values 1.01 | S. cerevisiae deletion strains, locus YDR150W, strain NUM1, hits give low values 0.998 | S. cerevisiae deletion strains, locus YDR363W, strain ESC2, hits give low values 1.03 | S. cerevisiae deletion strains, locus YER002W, strain NOP16, hits give low values 1.03 | [1] 1.01 | S. cerevisiae deletion strains, locus YNL175C, strain NOP13, hits give low values 1.01 | S. cerevisiae deletion strains, locus YNL197C, strain WHI3, hits give low values 1 | S. cerevisiae deletion strains, locus YNL224C, strain SQS1, hits give low values 1.01 | S. cerevisiae deletion strains, locus YOR083W, strain WHI5 (second series), hits give low values 0.972 | [2] 1.02
